Experimental data taken from PubChem BioAssay AID624093 (National Center for Advancing Translational Sciences (NCATS), 2012).
Results filed as inconclusive are left out. Calls of active or inactive are those of the source. The call rests on the fitted dose curve; in most records, active means well fitted inhibition curve with a large enough effect; inconclusive means small, poorly fitted or top-dose-only effect; inactive means flat fitted curve, though single readings scatter.

Target: Dual specificity tyrosine-phosphorylation-regulated kinase 1A (Homo sapiens) (UniProt Q13627)
Experiment: Confirmation Assay for Inhibitors of Dyrk1a (Kinase-Glo Assay): KU probe
Conditions: Kinase-Glo ATP luminescence; series mostly up to 76.9 µM
In short: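 Luminescence from leftover ATP (Kinase-Glo) served as read-out after Dyrk1A (5 nM) phosphorylated DYRKtide (8 uM) using 2 uM ATP over 2 h at ambient temperature, pH 7.5.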

Structure (SMILES) | Potency
Brc1cc(Br)cc(CNc2nccc(-c3ccc4c(c3)OCO4)n2)c1 | 73.3 nM (active)
CN(C)c1ccc(-c2nccc(NCc3ccc(Cl)cc3)n2)cc1 | inactive
c1ccc(CNc2ccnc(-c3ccc4c(c3)OCO4)n2)cc1 | 26000 nM (active)
CN(C)c1ccc(-c2nccc(NCc3ccc(Cl)c(Cl)c3)n2)cc1 | inactive
c1nc(NCC2CCCOC2)c2cc(-c3ccc4c(c3)OCO4)ccc2n1 (stereo not given) | 116 nM (active)
